Data published in PubChem BioAssay (NCI).
The panel holds about 83,000 compounds, 20% with a hit somewhere; the sample as a whole holds those more often.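 96-well plates, one dose, 48 hours. Percent growth reported; active if below 10.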 Unmarked numbers belong to inactive results. Activity calls are given as the source filed them.

What follows are molecules tested on MDA-MB-468 breast (assay: NCI-60 one-dose screen, 48 h (100 = growth as untreated, 0 = no growth, -100 = all killed)). Conditions: 10 µM unless noted.
Work on `Nn1c(=O)c(=O)[nH]c2c(cnn2-c2ccccc2)c1=O` yielded a growth of 105%. In the case of `COc1cc(CSc2nc3ccc(Cl)cc3c(=O)n2-c2ccccc2)cc(OC)c1OC`, the growth is reported as 57.4%. Molecule `Cc1ccc(NC(=O)c2ccccc2Cl)cc1` has a growth of 114%. For `COc1cc([C@@H]2c3cc4c(cc3C(O[C@@H]3O[C@@H]5CO[C@@H](c6cccs6)OC5[C@H](O)[C@H]3O)C3COC(=O)[C@@H]32)OCO4)cc(OC)c1O` (stereo not given in full), the growth was -58.9% (active). `CCCCNc1ccc(Nc2ccccc2)cc1` was tested, and the growth was 11.4%. In the case of `Cc1nc(/N=C(N)/N=C(\N)c2cccc(Br)c2)sc1C`, the growth is reported as 32.5%. Work on `COc1ccc(/C=C/C(=O)c2ccc(NC(=O)CN3CCN(c4cc5c(cc4F)c(=O)c(C(=O)O)cn5C4CC4)CC3)cc2)cc1` yielded a growth of 99.1%. Molecule `CCOC(=O)c1nc2c3ccccc3ccn2c1C(=O)OCC` has a growth of 109%. In the case of `COc1ccccc1Nc1cc(O)c2c(=O)cc(-c3ccccc3)oc2c1`, the growth is reported as -1.72% (active). `NC(=O)CCCN1C/C(=C\c2ccccc2)C(=O)c2ccccc21` was tested, and the growth was 90.8%. In the case of `NC(=O)N/N=C\c1ccco1`, the growth is reported as 119%. Molecule `CNC(=S)Sc1ccc([N+](=O)[O-])cc1[N+](=O)[O-]` has a growth of 35.6%. In the case of `CN1c2ccccc2C(C)(C)C12C=Cc1cc(O)ccc1O2` (stereo not given), the growth is reported as 4.08% (active). `Cc1cc2c(c(=O)o1)C(c1ccc(OC(=O)N3CCOCC3)cc1)C(C#N)=C(N)O2` (stereo not given) gave a growth of 119%. `CCCCOCCOCCOCc1cc2c(cc1Br)OCO2` showed a growth of 102%. Molecule `S=c1c2ncccc2c(-c2ccccn2)nn1Cc1ccccn1` has a growth of 111%. Work on `CCOC(=O)c1c(Nc2ccccc2)nn2c(-c3ccccc3)ccnc12` yielded a growth of 98%. With `CCN1CCN(c2nc(NCCCNc3ccnc4cc(Cl)ccc34)c3ccccc3n2)CC1` the growth was 29.1%. For `Cc1c(C)n(CC(O)CNC2CCCCC2C)c2ccccc12` (stereo not given), the growth was -33.8% (active). `COc1ccc(CCN2COc3c([C@@H](C)CCC=C(C)C)ccc(C)c3C2)cc1OC` showed a growth of 26.8%. Work on `Cc1nc2sc(C(=O)Nc3ccc(Br)cc3)c(N)c2cc1C(O)c1ccccc1` (stereo not given) yielded a growth of 12.7%. Work on `CCN(CC)CCCCCCCNc1cc(OC)cc2c(C)ccnc12` yielded a growth of 40.5%. Molecule `N#CC1=C(N)Oc2c(c(=O)[nH]c3ccc(Cl)cc23)C12C(=O)c1ccccc1C2=O` has a growth of 96.6%. For `O=C(C[C@@]1(O)C(=O)Nc2c(Cl)ccc(Cl)c21)c1ccc(C2CC2)cc1`, the growth was -4.24% (active). For `O=C(/C=C/c1ccco1)c1ccccc1O`, the growth was 60.7%. With `COc1cc(/C=C2\C(=O)Nc3ccccc32)ccc1OCc1ccc(Cl)cc1` the growth was 102%. Molecule `Cc1ccc(CSCc2ccc(C(=O)NC3CC3)o2)cc1` has a growth of 49.2%. `N#Cc1c(Nc2cccc(Cl)c2)sc(C(=O)c2cc3cc(Cl)ccc3o2)c1N` was tested, and the growth was 100%. `O=C(/C(=N/O)c1ccccc1)c1ccccc1` gave a growth of 93.1%. In the case of `NC(N)=Nc1ccc(Oc2cccc(Nc3ccc(Br)c(C(F)(F)F)c3)c2)cc1`, the growth is reported as -10.6% (active). `O=c1c2cc(F)cc(Cl)c2sc2c(NCCCNCCO)nc3ccccc3c12` gave a growth of 78.2%. Work on `COc1cc(NCC(=O)Nc2cc(Nc3ccc(C)cc3)ncn2)c(Cl)c(OC)c1Cl` yielded a growth of 105%. Work on `O=C(/C=C/c1ccc(Cl)cc1)c1cccc(OCCCOc2cccc(C(=O)/C=C/c3ccc(Cl)cc3)c2)c1` yielded a growth of 92.9%. Molecule `Cn1cc(-c2cc(N)n3nc(-c4cn(C)c5ccccc45)cc3n2)c2ccccc21` has a growth of 75%. In the case of `Nc1nc(-c2cccc([N+](=O)[O-])c2)c(N=Nc2ccccc2)s1`, the growth is reported as 11.5%. For `COC(=O)[C@H](Cc1cn(C)cn1)NC(=O)[C@@H](NC(=O)Nc1cc(C(F)(F)F)cc(C(F)(F)F)c1)C(C)C`, the growth was -60.4% [100 µM] (active). `O=C(/C=C/c1ccc(C(F)(F)F)cc1)c1ccc(Nc2nc(NCCO)nc(Nc3ccc(Cl)cc3)n2)cc1` showed a growth of 69.4%. `COc1ccc(/C=C2\CN(C(=O)C(Cl)Cl)C/C(=C\c3ccc(OC)cc3)C2=O)cc1` was tested, and the growth was -27.5% (active). Work on `COc1ccc(-c2cncn2-c2ccc(-c3nc4cc(OC)c(OC)c(OC)c4s3)cc2)cc1N` yielded a growth of 78.4%. In the case of `C(=N/Nc1ncnc2nc[nH]c12)/c1ccccn1`, the growth is reported as -27.3% (active).
